Experimental data published in PubChem BioAssay (EPA / NIEHS).
Several values for one entry are separate records, joined by “and”; a condition that tells them apart may be missing. Equal values may be shown once. Results filed as inconclusive are left out. More than one record can exist for a structure, and the calls need not agree. Activity calls are given as the source filed them. How the source made its calls: active means hit-call score of the fitted dose curve at least 0.9, where 1 is the maximum; inconclusive means response in the unintended direction; inactive means score below 0.9.

Key:
[1] = TOX21_p53_BLA_p2_viability: Viability Assessment in the Tox21 HCT-116 p53 Agonism Beta-lactamase Assay, Phase 2 (AID 2283591);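 further: compound exposure lasted 16 h at 37 °C; actives lower the ATP signal meaning cytotoxicity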
Procedure, shortened: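 Cytotoxicity readout: CellTiter-Glo ATP luminescence, 30 min at room temperature, after the beta-lactamase read. Cells were HCT116 exposed 16 h at 37C to compounds pin-transferred at 217-fold dilution from DMSO stocks.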

[2] = molecular target: Cellular tumor antigen p53 (Homo sapiens) (UniProt P04637); test: TOX21_p53_BLA_p2_ratio: Tox21 HCT-116 p53 Agonism Beta-lactamase Assay, Ratio, Phase 2 (AID 2283592)
Chain of Cellular tumor antigen p53 (Homo sapiens) (P04637 whole entry, looked up): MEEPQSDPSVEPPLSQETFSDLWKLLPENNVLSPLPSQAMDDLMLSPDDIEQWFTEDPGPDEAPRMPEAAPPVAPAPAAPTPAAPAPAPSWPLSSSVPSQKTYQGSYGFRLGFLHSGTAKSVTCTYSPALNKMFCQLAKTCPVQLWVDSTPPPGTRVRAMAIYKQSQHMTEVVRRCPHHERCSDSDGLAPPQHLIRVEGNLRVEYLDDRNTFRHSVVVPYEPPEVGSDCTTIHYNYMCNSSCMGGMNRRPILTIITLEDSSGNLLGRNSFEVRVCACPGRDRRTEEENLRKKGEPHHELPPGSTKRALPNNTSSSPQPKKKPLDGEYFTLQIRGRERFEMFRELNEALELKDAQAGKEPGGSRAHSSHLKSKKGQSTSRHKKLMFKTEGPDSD
Procedure, shortened: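 Human colon HCT116 cells with an inducible p53 beta-lactamase reporter are exposed to test chemicals for 16 h at 37C. Reporter induction is read as the 460/530 nm emission ratio after CCF4-AM loading, normalized to DMSO.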

[3] = TOX21_p53_BLA_p3_viability: Viability Assessment in the Tox21 HCT-116 p53 Agonism Beta-lactamase Assay, Phase 3 (AID 2283593);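 further: cells exposed to compound for 16 h before reading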
Procedure, shortened: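 Cellular ATP was quantified by CellTiter-Glo luminescence, read after 30 min at room temperature. Beforehand, HCT116 cells (4000/well) received compound 5 h post-seeding, 217-fold diluted from DMSO, then incubated 16 h at 37C.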

[4] = molecular target: Cellular tumor antigen p53 (Homo sapiens) (UniProt P04637); test: TOX21_p53_BLA_p3_ratio: Tox21 HCT-116 p53 Agonism Beta-lactamase Assay, Ratio, Phase 3 (AID 2283596)
Procedure, shortened: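 HCT116 p53-bla cells (4000/well) given compound in DMSO (217-fold dilution) after 5 h, incubated 16 h at 37C. CCF4-AM substrate 2 h at room temperature; 460/530 nm emission ratio, gain fitted against DMSO.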

[5] = TOX21_p53_BLA_p4_viability: Viability Assessment in the Tox21 HCT-116 p53 Agonism Beta-lactamase Assay, Phase 4 (AID 2283597);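 further: hits lower the luminescence signal meaning cytotoxicity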
Procedure, shortened: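 Luminescent ATP readout (CellTiter-Glo, 30 min, room temperature) in the same wells as the p53 bla ratio. HCT116 cells were treated for 16 h at 37C with DMSO-dissolved compounds.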

[6] = molecular target: Cellular tumor antigen p53 (Homo sapiens) (UniProt P04637); test: TOX21_p53_BLA_p5_ratio: Tox21 HCT-116 p53 Agonism Beta-lactamase Assay, Ratio, Phase 5 (AID 2283599)
Procedure, shortened: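 Beta-lactamase reporter ratio (blue 460 nm over green 530 nm, 405 nm excitation) after 2 h CCF4-AM loading, in HCT-116 cells exposed 16 h at 37 C to compounds pinned at 217-fold dilution. Increases relative to DMSO baseline scored.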

[7] = molecular target: Cellular tumor antigen p53 (Homo sapiens) (UniProt P04637); test: TOX21_p53_BLA_p4_ratio: Tox21 HCT-116 p53 Agonism Beta-lactamase Assay, Ratio, Phase 4 (AID 2283601)
Procedure, shortened: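 Signal is the blue/green (460nm/530nm) ratio of cleaved versus uncleaved CCF4-AM substrate, read after 2 h substrate loading. Cells were HCT116 carrying the p53-responsive beta-lactamase reporter, dosed 16 h at 37C, 5% CO2; CellTiter-Glo measured in parallel.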

[8] = Tanguay_ZF_120hpf_MORT_legacy: (Legacy) Oregon State University Tanguay Lab 120 Hour Post-fertilization zebrafish Assay for Mortality (AID 2283633);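 on AC50: fitted as increase in binary mortality versus DMSO negative control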
Procedure, shortened: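 Single dechorionated Tropical 5D embryos were held with test chemical (0.64% DMSO final) from 6 to 120 hpf at 28C under foil. Deaths at 24 or 120 hpf were recorded as binary calls, analysed for increase over DMSO controls.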

[9] = TOX21_p53_BLA_p5_viability: Viability Assessment in the Tox21 HCT-116 p53 Agonism Beta-lactamase Assay, Phase 5 (AID 2283600)
Procedure, shortened: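 Seeded cells (4000/well) settle 5 h before compound addition. Plates then incubate 16 h at 37C, receive FRET substrate for 2 h, and finally CellTiter-Glo, with luminescence measured after a 30 min room-temperature incubation.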

Measured: AC50

CC(C)(C)OOC(=O)c1ccccc1
inactive: [1] | [2] | [3] | [4] | [5] | [6] | [7] | [8]

OCCCBr
inactive: [1] | [2] | [3] | [4] | [5] | [6] | [7] | [8]

Nc1ccc([N+](=O)[O-])cc1
inactive: [1] | [2] | [3] | [4] | [5] | [6] | [7] | [8]

CCCCOC(=O)c1ccccc1C(=O)OCc1ccccc1
inactive: [1] | [2] | [3] | [4] | [5] | [6] | [7] | [8]

O=P(OCCCl)(OCCCl)OCCCl
inactive: [1] | [2] | [3] | [4] | [5] | [6] | [7] | [8]

O=Cc1ccco1
inactive: [1] | [2] | [3] | [4] | [5] | [6] | [7] | [8]

c1ccc2c(c1)oc1ccccc12
inactive: [1] | [2] | [3] | [4] | [5] | [6] | [7] | [8]

CCC[CH2][Sn]([Cl])([CH2]CCC)[CH2]CCC
active: [1] 1.22 µM and 1.04 µM | [2] 31.8 µM and 46 µM | [3] 921 nM and 958 nM | [4] 25.6 µM and 28.6 µM | [5] 917 nM and 983 nM | [6] 36.5 µM and 31.8 µM | [7] 27.7 µM and 25.6 µM | [8] 0.282 µM

CCN(CC)N=O
inactive: [1] | [2] | [3] | [4] | [5] | [6] | [7] | [8]

Nc1ccc(N=Nc2ccccc2)cc1
inactive: [1] | [2] | [3] | [4] | [5] | [6] | [7] | [8]

CC(C)(O)c1cnn2c(-c3ccc(F)c(-c4c(F)cccc4C#N)c3)cnc2n1
inactive: [1] | [2] | [3] | [5] | [7] | [8]

COC(=O)c1ccccc1N
inactive: [1] | [2] | [3] | [4] | [7] | [8]

CN(C)C(=O)Nc1ccc(Cl)cc1
inactive: [1] | [2] | [3] | [4] | [5] | [6] | [7] | [8]

CC(C)(C)C(O)(CCc1ccc(Cl)cc1)Cn1cncn1 (stereo not given)
inactive: [1] | [2] | [3] | [4] | [5] | [6] | [7] | [8]

C1=Cc2cccc3cccc1c23
inactive: [1] | [2] | [3] | [4] | [5] | [6] | [7] | [8]

C=CCc1ccc2c(c1)OCO2
inactive: [1] | [2] | [3] | [4] | [5] | [6] | [7] | [8]

Nc1cc(Cl)cc(C(=O)O)c1Cl
inactive: [1] | [2] | [3] | [4] | [5] | [6] | [7] | [8]

Oc1ccccc1Cl
inactive: [1] | [2] | [3] | [4] | [6] | [7] | [8]

Brc1ccc(Oc2ccccc2)cc1
inactive: [1] | [2] | [3] | [4] | [6] | [9] | [7] | [8]

COP(=S)(OC)SCN1C(=O)c2ccccc2C1=O
inactive: [1] | [2] | [3] | [4] | [5] | [6] | [7] | [8]

CCOC(=O)[C@]1(c2ccccc2)Oc2ccccc2[C@@H]1N
inactive: [8]

CCCCCCCCCCCCCN1CC(C)OC(C)C1 (stereo not given)
inactive: [2] | [3] | [4] | [7] | [8]

CC(C)COC(=O)c1ccccc1C(=O)OCC(C)C
inactive: [8]

O=[N+]([O-])C(Br)(CO)CO
inactive: [8]

Cn1cc(-c2ccccc2)c(=O)c(-c2cccc(C(F)(F)F)c2)c1
inactive: [1] | [2] | [4] | [6] | [7] | [8]

CCCCCCCCOC(=O)c1ccc(C(=O)OCCCCCCCC)c(C(=O)OCCCCCCCC)c1
inactive: [1] | [3] | [4] | [5] | [6] | [7] | [8]

[O-][Cl+]O
inactive: [1] | [2] | [6] | [9] | [8]

O=C(Oc1ccc(Br)cc1)N1CCN2CCC1CC2
inactive: [1] | [3] | [5] | [7] | [8]

CCCCC(CC)COC(=O)c1ccc(C(=O)OCC(CC)CCCC)c(C(=O)OCC(CC)CCCC)c1 (stereo not given)
inactive: [2] | [3] | [4] | [5] | [6] | [7] | [8]

CCNS(=O)(=O)C(F)(F)C(F)(F)C(F)(F)C(F)(F)C(F)(F)C(F)(F)C(F)(F)C(F)(F)F
inactive: [8]

OCCOCCO
inactive: [8]

CCCSC(=O)N(CCC)CCC
inactive: [4] | [5] | [6] | [9] | [8]

OCCCl
inactive: [2] | [3] | [4] | [8]

O=C(N[C@H](c1ccccc1)[C@@H]1CN2CCC1CC2)c1c(Cl)ccc(C(F)(F)F)c1Cl
active: [7] 127 µM | [8] 26.7 µM
inactive: [1] | [2] | [6] | [9]

[Cl-].[Cl-].[Hg+2]
inactive: [3]
active: [1] 34.8 µM and 7.78 µM and 16.4 µM | [3] 68.5 µM and 26.1 µM | [5] 32.1 µM and 9.76 µM and 12 µM | [9] 85.2 µM and 19 µM and 18.5 µM | [8] 2.7 µM

N#CC(Br)(Br)C(N)=O
inactive: [2] | [3] | [4] | [7] | [8]
active: [5] 70.2 µM

COC(=O)Nc1nc2ccccc2[nH]1
inactive: [3] | [5]
active: [2] 10.1 µM and 7.91 µM | [4] 12.9 µM and 8.81 µM | [6] 15 µM and 15.4 µM | [7] 9.43 µM and 7.88 µM

CCOc1cccc(C2(N3CCN(c4ccccc4)CC3)CCC(C)CC2)c1 (stereo not given)
inactive: [4] | [8]

O=C(Nc1ccccc1)c1ccccc1I
inactive: [8]

Cc1ccc([N+](=O)[O-])cc1
inactive: [1] | [2] | [4] | [5] | [6] | [7] | [8]

Cc1ccc(N=C=O)cc1N=C=O
inactive: [2] | [3] | [4] | [5] | [6] | [7] | [8]

Cc1ccc(N)cc1
inactive: [2] | [4] | [5] | [6] | [9] | [7] | [8]

N#CC(Br)Br
inactive: [8]

O=C1CCCO1
inactive: [2] | [3] | [4] | [5] | [6] | [7] | [8]

c1ccc(N=Nc2ccccc2)cc1
inactive: [1] | [2] | [4] | [6] | [7] | [8]

CCCCCOC(=O)c1ccccc1C(=O)OCCCCC
inactive: [1] | [4] | [5] | [6] | [7] | [8]

O=C(O)C1C2CCC(O2)C1C(=O)O (stereo not given)
inactive: [1] | [2] | [4] | [5] | [6] | [7] | [8]

c1ccc(C2CO2)cc1 (stereo not given)
inactive: [1] | [3] | [4] | [6] | [7] | [8]
